Records with an inconclusive call do not appear. Unmarked numbers belong to inactive results. The source made the active and inactive calls. The call rests on the fitted dose curve; in most records, active means well fitted inhibition curve with a large enough effect; inconclusive means small, poorly fitted or top-dose-only effect; inactive means flat fitted curve, though single readings scatter.
Test: P-glycoprotein substrates identified in KB-8-5-11 adenocarcinoma cell line, qHTS therapeutic library screen (AID 1346987); further: nearly all actives have a fitted effect of over 65% in size
Conditions: KB-8-5-11 (P-gp overexpressing) viability, CellTiter-Glo, 72 h; series mostly up to 44.5 µM; activity change, negative = cytotoxicity: at the top concentration
How it was run: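 KB-8-5-11: colchicine-selected sub-line of KB-3-1 over-expressing P-gp; assay medium lacked colchicine. 72 h drug exposure at 37 degree C, CellTiter-Glo.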
On the % scale 0 is the no-effect control and ±100 the full control effect; potency means the concentration at half of the fitted maximal effect.

Structure (SMILES) | Potency | activity change, negative = cytotoxicity | outcome
COc1c(C)cnc(Cn2cc(C#CCC(C)(C)O)c3c(Cl)nc(N)nc32)c1C | 32.6 nM (active) |  | 
C/C=C(/C)C(=O)OC1C=C2C3C(C)C(C)C(OC(=O)C(C)C(C)O)CC3(C)CCC2(C)C2(C)CC(OC(C)=O)C3C(C)(C)C(O)C(=O)CC3(C)C12 (centres undefined) |  | 6.59% [at 17.3 µM] | 
COc1ccc(CNc2nc(N(CCO)CCO)nc3c2ncn3C(C)C)cc1 | 5800 nM (active) |  | 
COc1c2c(nc3occc13)C(CC=C(C)C)(OC)C(O)CC2 (centres undefined) |  | -23% | 
CC(=O)[C@H]1CC[C@H]2[C@@H]3CC=C4C[C@@H](OS(=O)(=O)O)CC[C@]4(C)[C@H]3CC[C@]12C |  | -0.384% | 
CCC/C=C/c1cc2c(C=O)c(O)c(CC=C(C)C)cc2o1 |  | -14% | 
O=C1c2ccc(Nc3ccc(F)cc3F)cc2CCc2ccc(OCC(O)CO)cc21 (centres undefined) | 14600 nM (active) |  | 
CN1CCN(c2ccc(OC(F)(F)F)c(Nc3ncc4c(n3)-c3c(c(C(N)=O)nn3CCO)CC4)c2)CC1 | 517 nM (active) |  | 
CC(C)C(C)C(O)C1CC23CC(=O)C4(O)C(=C2CCC3C1C)C=CC1(O)CC(O)CCC14C (centres undefined) |  | -3.25% [at 17.3 µM] | 
CCC(C)C(=O)OC1C(C)C2(O)C(C=C(CO)CC3(O)C(=O)C(C)=CC32)C2C(C)(C)C12OC(=O)C(C)C (centres undefined) |  | -25% [at 17.3 µM] | 
C/C=C(\C)C(=O)O[C@H]1C[C@](C)(O)[C@H]2CC=C(C)[C@H]2[C@@H]2OC(=O)[C@H](C)[C@H]21 |  | -20.4% | 
CC(C)CCNc1ncccc1C(=O)N1CCN(Cc2ccccc2)CC1 |  | -22.2% | 
COCC(c1ccc(C(F)(F)F)cc1)N1CCN(C2(C)CCN(C(=O)c3c(C)ncnc3C)CC2)CC1C (centres undefined) |  | -5.48% | 
CCn1c(=O)n([C@H]2CCCN(c3nccc(-c4cc5ccccc5o4)n3)C2)c2ccccc21 |  | -13% | 
COc1ccc(CCO[C@@H]2O[C@H](CO[C@H]3OC[C@](O)(CO)[C@H]3O)[C@@H](OC(=O)/C=C/c3ccc(O)c(O)c3)[C@H](O[C@@H]3O[C@@H](C)[C@H](O)[C@@H](O)[C@H]3O)[C@H]2O)cc1OC |  | 2.86% [at 17.3 µM] | 
O=C(Nc1cccc2cccnc12)c1ccc(N2C(=O)[C@@H]3C4C=CC(C4)[C@@H]3C2=O)cc1 |  | -24.1% | 
CC(=O)OC1CCC2(C)C(CCC3(C)C2CC=C2C4C(C)C(C)CCC4(C)CCC23C)C1(C)C(=O)O (centres undefined) |  | -10.4% [at 17.3 µM] | 
COc1ccc2c(c1O[C@H]1CCNC1)CCC2 |  | 2.35% | 
N#Cc1ccc(-c2ccc(S(=O)(=O)Nc3cccc(N)n3)cc2)cc1 |  | -22% | 
C=C1C(=O)OC2C=C(C)CC/C=C(\CO)CC(O)C12 (centres undefined) |  |  | inactive
O=C(NNc1nc2cc(F)ccc2n2cccc12)c1cnccn1 | 2310 nM (active) |  | 
C[C@@H]1CC[C@@]23CC[C@]4(C)[C@@](C=CC5[C@@]6(C)CC[C@H](O)C(C)(C)C6CC[C@]54C)(OC2=O)C3[C@H]1C (some centres undefined) |  | -9.08% [at 17.3 µM] | 
O=C(NCc1ccc(OC(F)(F)F)cc1)C1c2c(F)cccc2C(=O)N1CCc1ccccn1 (centres undefined) |  | -17.6% | 
C/C=C/C=C/C=C/C(=O)O[C@@H]1C=C(CO)C(O)(C(=O)OC)[C@@]2(C)CCCC(C)(C)C12 (some centres undefined) |  | 4.04% [at 17.3 µM] | 

From PubChem BioAssay (NCATS)
